Source: the supplement of paper PMC10849652
The full data set covers some 8,800 targets. This sample favours those with a hit. About 0.5% of all pairs of compound and target were hits. Unmarked numbers belong to inactive results.

Sequence of UniProt P61024 (P61024 whole entry, looked up): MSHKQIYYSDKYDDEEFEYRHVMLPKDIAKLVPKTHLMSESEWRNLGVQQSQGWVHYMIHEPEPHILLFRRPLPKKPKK
Sequence of UniProt Q8WYQ5 (Q8WYQ5 whole entry, looked up): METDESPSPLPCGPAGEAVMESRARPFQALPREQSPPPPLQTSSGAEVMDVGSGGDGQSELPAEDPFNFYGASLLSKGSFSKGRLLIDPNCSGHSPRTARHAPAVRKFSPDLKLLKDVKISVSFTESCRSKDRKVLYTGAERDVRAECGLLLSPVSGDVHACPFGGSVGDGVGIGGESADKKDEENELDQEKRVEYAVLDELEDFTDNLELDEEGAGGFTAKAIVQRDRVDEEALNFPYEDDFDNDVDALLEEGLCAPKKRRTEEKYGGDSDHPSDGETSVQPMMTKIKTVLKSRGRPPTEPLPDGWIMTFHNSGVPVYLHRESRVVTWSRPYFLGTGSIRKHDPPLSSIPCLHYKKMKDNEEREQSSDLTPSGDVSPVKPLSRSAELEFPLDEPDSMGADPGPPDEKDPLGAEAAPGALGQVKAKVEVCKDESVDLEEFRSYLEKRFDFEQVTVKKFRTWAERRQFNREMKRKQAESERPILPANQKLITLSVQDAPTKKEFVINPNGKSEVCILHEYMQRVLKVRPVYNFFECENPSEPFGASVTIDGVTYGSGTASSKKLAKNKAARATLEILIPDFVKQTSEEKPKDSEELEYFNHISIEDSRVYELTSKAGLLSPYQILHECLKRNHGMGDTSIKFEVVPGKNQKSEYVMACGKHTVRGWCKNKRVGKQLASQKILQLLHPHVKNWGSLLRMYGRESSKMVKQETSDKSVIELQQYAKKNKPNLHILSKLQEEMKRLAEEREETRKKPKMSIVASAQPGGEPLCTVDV
Sequence of UniProt P61923 (P61923 whole entry, looked up): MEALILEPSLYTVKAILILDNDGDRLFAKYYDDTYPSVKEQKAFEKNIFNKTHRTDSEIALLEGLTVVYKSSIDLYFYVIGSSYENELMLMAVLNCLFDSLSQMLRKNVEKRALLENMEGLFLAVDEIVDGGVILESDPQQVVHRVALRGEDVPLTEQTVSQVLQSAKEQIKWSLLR
Sequence of UniProt O75534 (O75534 whole entry, looked up): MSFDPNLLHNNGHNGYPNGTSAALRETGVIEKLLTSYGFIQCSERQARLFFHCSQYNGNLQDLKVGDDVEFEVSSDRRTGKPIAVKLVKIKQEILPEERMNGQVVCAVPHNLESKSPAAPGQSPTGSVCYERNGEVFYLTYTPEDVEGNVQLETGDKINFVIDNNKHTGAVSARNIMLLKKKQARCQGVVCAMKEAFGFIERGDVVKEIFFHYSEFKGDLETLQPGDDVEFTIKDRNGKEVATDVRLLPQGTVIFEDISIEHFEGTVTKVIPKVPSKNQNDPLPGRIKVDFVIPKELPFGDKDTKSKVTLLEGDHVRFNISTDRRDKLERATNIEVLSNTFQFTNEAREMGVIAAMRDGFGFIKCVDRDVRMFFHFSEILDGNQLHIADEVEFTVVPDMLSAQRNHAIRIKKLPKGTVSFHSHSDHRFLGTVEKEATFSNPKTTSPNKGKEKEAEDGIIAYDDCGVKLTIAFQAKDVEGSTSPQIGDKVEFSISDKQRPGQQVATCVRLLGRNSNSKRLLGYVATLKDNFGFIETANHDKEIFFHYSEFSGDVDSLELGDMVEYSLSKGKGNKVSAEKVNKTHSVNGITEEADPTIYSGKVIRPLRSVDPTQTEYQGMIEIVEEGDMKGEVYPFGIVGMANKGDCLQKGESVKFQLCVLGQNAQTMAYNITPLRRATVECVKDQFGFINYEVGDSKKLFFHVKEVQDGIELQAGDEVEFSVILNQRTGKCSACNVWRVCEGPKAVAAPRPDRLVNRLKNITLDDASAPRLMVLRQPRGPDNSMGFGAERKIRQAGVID
Sequence of UniProt P06732 (P06732 whole entry, looked up): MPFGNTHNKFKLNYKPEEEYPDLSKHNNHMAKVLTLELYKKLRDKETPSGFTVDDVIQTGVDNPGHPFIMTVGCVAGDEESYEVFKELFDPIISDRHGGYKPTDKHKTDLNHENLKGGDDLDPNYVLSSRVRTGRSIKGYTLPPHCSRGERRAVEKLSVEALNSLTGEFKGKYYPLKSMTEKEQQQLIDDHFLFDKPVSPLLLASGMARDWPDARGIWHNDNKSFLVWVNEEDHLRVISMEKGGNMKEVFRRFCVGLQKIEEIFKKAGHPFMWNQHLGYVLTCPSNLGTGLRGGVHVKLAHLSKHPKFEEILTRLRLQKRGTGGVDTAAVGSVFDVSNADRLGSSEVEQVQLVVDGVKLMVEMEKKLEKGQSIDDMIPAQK
Sequence of UniProt Q6UWP2 (Q6UWP2 whole entry, looked up): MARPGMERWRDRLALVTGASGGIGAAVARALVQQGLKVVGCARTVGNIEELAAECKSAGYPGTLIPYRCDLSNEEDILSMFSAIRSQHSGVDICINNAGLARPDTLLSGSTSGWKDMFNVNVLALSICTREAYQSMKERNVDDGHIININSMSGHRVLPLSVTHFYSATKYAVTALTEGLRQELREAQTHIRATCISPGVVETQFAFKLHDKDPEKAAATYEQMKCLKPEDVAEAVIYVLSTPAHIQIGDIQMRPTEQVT
Sequence of UniProt P04080 (P04080 whole entry, looked up): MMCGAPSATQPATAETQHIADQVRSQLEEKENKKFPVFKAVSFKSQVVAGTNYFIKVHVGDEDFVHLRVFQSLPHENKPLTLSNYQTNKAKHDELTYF
Sequence of UniProt Q8NF50 (Q8NF50 whole entry, looked up): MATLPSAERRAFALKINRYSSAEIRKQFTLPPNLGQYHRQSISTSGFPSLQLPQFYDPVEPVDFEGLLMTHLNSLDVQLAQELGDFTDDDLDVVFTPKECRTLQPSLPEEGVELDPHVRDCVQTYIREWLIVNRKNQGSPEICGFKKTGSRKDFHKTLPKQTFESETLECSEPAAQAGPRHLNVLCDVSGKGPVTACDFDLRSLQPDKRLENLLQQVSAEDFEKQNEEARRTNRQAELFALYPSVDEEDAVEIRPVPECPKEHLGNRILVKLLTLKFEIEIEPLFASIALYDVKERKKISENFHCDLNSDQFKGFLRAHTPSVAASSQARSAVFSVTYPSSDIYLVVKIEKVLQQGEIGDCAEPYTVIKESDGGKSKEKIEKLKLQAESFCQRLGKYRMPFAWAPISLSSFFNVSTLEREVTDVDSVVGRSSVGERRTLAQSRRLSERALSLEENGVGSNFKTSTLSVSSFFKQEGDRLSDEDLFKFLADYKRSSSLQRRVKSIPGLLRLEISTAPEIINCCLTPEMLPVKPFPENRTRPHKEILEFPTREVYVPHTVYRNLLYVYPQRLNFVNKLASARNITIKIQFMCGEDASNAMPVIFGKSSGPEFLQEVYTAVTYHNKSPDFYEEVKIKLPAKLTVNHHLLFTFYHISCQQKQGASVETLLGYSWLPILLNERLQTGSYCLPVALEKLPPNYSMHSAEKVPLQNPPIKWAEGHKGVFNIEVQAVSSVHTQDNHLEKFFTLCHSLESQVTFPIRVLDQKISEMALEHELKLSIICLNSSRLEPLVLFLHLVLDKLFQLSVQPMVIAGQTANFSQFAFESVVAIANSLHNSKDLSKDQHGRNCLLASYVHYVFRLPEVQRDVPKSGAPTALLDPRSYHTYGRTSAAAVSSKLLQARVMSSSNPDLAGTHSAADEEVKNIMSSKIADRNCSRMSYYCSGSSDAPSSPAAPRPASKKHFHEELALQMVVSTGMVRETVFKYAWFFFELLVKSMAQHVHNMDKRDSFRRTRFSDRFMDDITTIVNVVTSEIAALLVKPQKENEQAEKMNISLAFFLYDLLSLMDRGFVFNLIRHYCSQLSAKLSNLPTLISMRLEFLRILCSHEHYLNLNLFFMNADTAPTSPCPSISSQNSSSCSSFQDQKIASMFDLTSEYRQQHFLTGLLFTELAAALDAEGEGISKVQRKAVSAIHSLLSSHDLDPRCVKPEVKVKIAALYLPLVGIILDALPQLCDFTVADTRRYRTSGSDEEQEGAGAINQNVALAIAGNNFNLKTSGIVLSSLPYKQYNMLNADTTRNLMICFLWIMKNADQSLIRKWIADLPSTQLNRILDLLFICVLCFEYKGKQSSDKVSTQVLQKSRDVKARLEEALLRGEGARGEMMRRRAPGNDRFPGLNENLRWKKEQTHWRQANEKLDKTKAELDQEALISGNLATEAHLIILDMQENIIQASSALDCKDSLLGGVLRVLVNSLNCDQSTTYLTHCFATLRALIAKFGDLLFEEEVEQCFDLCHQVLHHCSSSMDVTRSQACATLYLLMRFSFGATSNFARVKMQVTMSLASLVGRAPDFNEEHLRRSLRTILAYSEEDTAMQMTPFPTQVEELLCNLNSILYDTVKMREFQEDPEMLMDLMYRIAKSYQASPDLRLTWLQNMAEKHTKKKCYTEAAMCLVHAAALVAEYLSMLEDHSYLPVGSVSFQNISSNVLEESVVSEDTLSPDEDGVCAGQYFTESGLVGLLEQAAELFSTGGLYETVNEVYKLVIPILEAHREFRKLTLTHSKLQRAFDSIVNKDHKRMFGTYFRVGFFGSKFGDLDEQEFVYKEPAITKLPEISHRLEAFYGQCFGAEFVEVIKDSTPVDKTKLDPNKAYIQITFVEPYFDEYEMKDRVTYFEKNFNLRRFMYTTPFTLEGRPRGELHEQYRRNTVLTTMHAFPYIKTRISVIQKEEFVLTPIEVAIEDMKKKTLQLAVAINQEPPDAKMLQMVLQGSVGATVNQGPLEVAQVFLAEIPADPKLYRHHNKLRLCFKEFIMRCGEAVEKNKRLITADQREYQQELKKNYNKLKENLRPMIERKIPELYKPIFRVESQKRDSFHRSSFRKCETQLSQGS
Sequence of UniProt Q99766 (Q99766 whole entry, looked up): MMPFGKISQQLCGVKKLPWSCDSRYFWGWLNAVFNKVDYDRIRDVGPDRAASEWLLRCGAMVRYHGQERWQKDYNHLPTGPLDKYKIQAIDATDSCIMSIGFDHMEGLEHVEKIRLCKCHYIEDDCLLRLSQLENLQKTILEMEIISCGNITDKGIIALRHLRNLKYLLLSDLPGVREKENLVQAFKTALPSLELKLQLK

These targets were tested with CC1=C(C=C(C=C1)NC(=O)C2=CC(=CC=C2)N(C)C)NC(=O)C3=CC=C(C=C3)O (assay: log2 fold change, soluble protein after heating vs DMSO (PISA); higher = thermal stabilisation; K562 lysate, 10 uM; active = over 0.2 and 3.5 SD of the protein, either way, in both replicates (recomputed)).
How it was run: (§1)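 Thermal stability, expressed as log-two fold change relative to solvent controls, is given from duplicates. Crude K562 extract in PBS pH 7.4 with 1 mM MgCl2, at 1 mg/mL protein, was treated with 10 μM compound for 30 min and heated in aliquots for 3 min across 48°C-58°C. After pooling, adjustment to 0.5% NP-40 at 4°C and centrifugation at 21,000xg for 90 min, supernatant protein was measured by TMTpro 16plex LC-MS/MS with channel sums equalised.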
CKM (UniProt P06732) gave a log2 fold change of 0.005. Work on CMIP (UniProt Q8IY22) yielded a log2 fold change of 0.029. Target COG6 (UniProt Q9Y2V7) has a log2 fold change of 0.033. DGCR8 (UniProt Q8WYQ5) gave a log2 fold change of 0.071. With COPZ1 isoform 4 (UniProt P61923) the log2 fold change was -0.012. In the case of DENND6A (UniProt Q8IWF6), the log2 fold change is reported as 0.022. For CKAP5 (UniProt Q14008), the log2 fold change was 0.023. CNOT2 (UniProt Q9NZN8) gave a log2 fold change of -0.007. Target COL6A5 (UniProt A8TX70) has a log2 fold change of -0.011. For DCP1A (UniProt Q9NPI6), the log2 fold change was 0.011. Target COG2 (UniProt Q14746) has a log2 fold change of 0.062. DEF6 (UniProt Q9H4E7) gave a log2 fold change of 0.066. CSDE1 isoform 4 (UniProt O75534) gave a log2 fold change of 0.012. CNOT6L (UniProt Q96LI5) showed a log2 fold change of -0.041. For DHRS11 (UniProt Q6UWP2), the log2 fold change was 0.015. Target DNAJC1 (UniProt Q96KC8) has a log2 fold change of 0.032. Work on DOCK7 (UniProt Q96N67) yielded a log2 fold change of 0.065. With CTNND1 isoform 3 (UniProt O60716) the log2 fold change was 0.032. With CHUK (UniProt O15111) the log2 fold change was 0.009. With COG5 isoform 2 (UniProt Q9UP83) the log2 fold change was 0.073. Work on CSTB (UniProt P04080) yielded a log2 fold change of 0.009. CHORDC1 (UniProt Q9UHD1) gave a log2 fold change of 0.033. Work on CSTF2 (UniProt P33240) yielded a log2 fold change of 0.052. CIP2A (UniProt Q8TCG1) was tested, and the log2 fold change was 0.059. For DOCK8 (UniProt Q8NF50), the log2 fold change was 0.057. Target COQ9 (UniProt O75208) has a log2 fold change of 0.037. CKS1B (UniProt P61024) was tested, and the log2 fold change was 0.003. In the case of CXXC1 isoform 2 (UniProt Q9P0U4), the log2 fold change is reported as 0.061. For CXorf38 (UniProt Q8TB03), the log2 fold change was -0.015. For DDX54 isoform 2 (UniProt Q8TDD1), the log2 fold change was -0.006. With CSNK2A1 (UniProt P68400) the log2 fold change was -0.01. Work on DMAC2L (UniProt Q99766) yielded a log2 fold change of -0.043. Target DCP2 (UniProt Q8IU60) has a log2 fold change of 0.081. For CYP51A1 (UniProt Q16850), the log2 fold change was 0.014. CMPK2 (UniProt Q5EBM0) showed a log2 fold change of -0.018.

What follows are targets tested with CC1=CC=C(C=C1)SC2=C3C=C(SC3=CN=C2)C(=O)N in the same assay as above.
How it was run: as §1
CKM (UniProt P06732) showed a log2 fold change of -0.02. CMIP (UniProt Q8IY22) was tested, and the log2 fold change was 0.004. With COG6 (UniProt Q9Y2V7) the log2 fold change was 0.021. For DGCR8 (UniProt Q8WYQ5), the log2 fold change was -0.006. COPZ1 isoform 4 (UniProt P61923) was tested, and the log2 fold change was 0.117. DENND6A (UniProt Q8IWF6) gave a log2 fold change of 0.051. Work on CKAP5 (UniProt Q14008) yielded a log2 fold change of 0.006. For CNOT2 (UniProt Q9NZN8), the log2 fold change was 0.011. In the case of COL6A5 (UniProt A8TX70), the log2 fold change is reported as -0.053. Work on DCP1A (UniProt Q9NPI6) yielded a log2 fold change of 0. In the case of COG2 (UniProt Q14746), the log2 fold change is reported as -0.009. With DEF6 (UniProt Q9H4E7) the log2 fold change was -0.001. In the case of CSDE1 isoform 4 (UniProt O75534), the log2 fold change is reported as 0.009. Target CNOT6L (UniProt Q96LI5) has a log2 fold change of 0.016. With DHRS11 (UniProt Q6UWP2) the log2 fold change was 0.03. DNAJC1 (UniProt Q96KC8) showed a log2 fold change of 0.011. Work on DOCK7 (UniProt Q96N67) yielded a log2 fold change of -0.028. For CTNND1 isoform 3 (UniProt O60716), the log2 fold change was -0.025. With CHUK (UniProt O15111) the log2 fold change was -0.016. COG5 isoform 2 (UniProt Q9UP83) showed a log2 fold change of 0.052. CSTB (UniProt P04080) was tested, and the log2 fold change was 0.021. CHORDC1 (UniProt Q9UHD1) gave a log2 fold change of 0.006. In the case of CSTF2 (UniProt P33240), the log2 fold change is reported as 0.011. CIP2A (UniProt Q8TCG1) gave a log2 fold change of -0.033. DOCK8 (UniProt Q8NF50) showed a log2 fold change of -0.011. Work on COQ9 (UniProt O75208) yielded a log2 fold change of 0. Target CKS1B (UniProt P61024) has a log2 fold change of -0.012. Work on CXXC1 isoform 2 (UniProt Q9P0U4) yielded a log2 fold change of -0.155. For CXorf38 (UniProt Q8TB03), the log2 fold change was 0.025. DDX54 isoform 2 (UniProt Q8TDD1) gave a log2 fold change of 0.013. With CSNK2A1 (UniProt P68400) the log2 fold change was 0.002. For DMAC2L (UniProt Q99766), the log2 fold change was -0.019. DCP2 (UniProt Q8IU60) showed a log2 fold change of -0.002. Work on CYP51A1 (UniProt Q16850) yielded a log2 fold change of -0.099. With CMPK2 (UniProt Q5EBM0) the log2 fold change was -0.01.
